Reference: PubChem BioAssay (EPA / NIEHS)
Active and inactive are the calls of the source. The calls were made as follows: active = hit-call score of the fitted dose curve at least 0.9, where 1 is the maximum; inactive = score below 0.9.

Test: APR_HepG2_CellCycleArrest_24hr: Apredica 24-hour HepG2 Assay for Cell Cycle Arrest (AID 2282905);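 also: cell cycle arrest scored as ratio of 2N to 4N nuclear DNA content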
Conditions: imaging, actives raise or lower the signal
Procedure, shortened: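 Compounds at 0.39–200 uM (0.5% DMSO) for 24 h, then fixed and Hoechst 33342 stained. Cell-cycle analysis of nuclear DNA content by high-content imaging, fitted bidirectionally versus DMSO.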

Question: For `CCC(C)c1ccc(O)cc1` (stereo not given), which outcome is on record?
Answer: inactive

Question: For `c1ccc2c(c1)oc1ccccc12`, which outcome is on record?
Answer: inactive

Question: For `CCCSC(=O)N(CCC)CCC`, which outcome is on record?
Answer: inactive

Question: For `CCCCCCCCn1sccc1=O`, which AC50 is on record?
Answer: 6.2 µM (active)

Question: Which outcome does the source give for `O=C(O)C1C2CCC(O2)C1C(=O)O` (stereo not given) here?
Answer: inactive

Question: With `Oc1ccc2ccc3cccc4ccc1c2c34` as the molecule, how does the outcome read?
Answer: inactive

Test: APR_HepG2_NuclearSize_24hr: Apredica 24-hour HepG2 Assay for Nuclear Size (AID 2282907)
Conditions: high-content imaging, actives raise or lower the signal
Procedure, shortened: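 HepG2 cells exposed 24 h to compounds at 0.39–200 uM (0.5% DMSO), fixed, Hoechst 33342 stained and imaged at 20x; nuclear diameter measured by automated image analysis, fitted bidirectionally against DMSO controls.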

Question: With `O=[N+]([O-])c1ccc(Oc2ccc(Cl)cc2Cl)cc1` as the molecule, how does the outcome read?
Answer: inactive

Question: With `Cn1cc(-c2ccccc2)c(=O)c(-c2cccc(C(F)(F)F)c2)c1` as the molecule, how does the outcome read?
Answer: inactive

Question: Which outcome does the source give for `CN(C)c1ccccc1` here?
Answer: inactive

Question: With `Oc1ccccc1Cl` as the molecule, how does the outcome read?
Answer: inactive

Question: For `C=CCc1ccc2c(c1)OCO2`, which outcome is on record?
Answer: inactive

Question: With `CCCCCCCCCCCCCN1CC(C)OC(C)C1` (stereo not given) as the molecule, how does the AC50 read?
Answer: 105 µM (active)

Question: For `Nc1cc(Cl)cc(C(=O)O)c1Cl`, which outcome is on record?
Answer: inactive

Question: With `Nc1ccc(Cl)cc1N` as the molecule, how does the outcome read?
Answer: inactive

Question: Which outcome does the source give for `CC(C)N(Cc1ccccc1)C(=O)C(C)(C)C` here?
Answer: inactive

Question: Which outcome does the source give for `ClCCOCCCl` here?
Answer: inactive

Question: Which outcome does the source give for `CO[C@@H]1[C@H](OC(=O)NC(=O)CCl)CC[C@]2(CO2)[C@H]1[C@@]1(C)O[C@@H]1CC=C(C)C` here?
Answer: inactive

Question: With `CCOc1cccc(C2(N3CCN(c4ccccc4)CC3)CCC(C)CC2)c1` (stereo not given) as the molecule, how does the outcome read?
Answer: inactive

Question: With `CCC12COCN1COC2` as the molecule, how does the outcome read?
Answer: inactive

Question: With `CS(=O)(=O)NC(=O)c1cc(Oc2ccc(C(F)(F)F)cc2Cl)ccc1[N+](=O)[O-]` as the molecule, how does the outcome read?
Answer: inactive

Question: For `ClC1=C(Cl)C2(Cl)C3C(Cl)C=CC3C1(Cl)C2(Cl)Cl` (stereo not given), which AC50 is on record?
Answer: 101 µM (active)

Question: With `Cc1ccc([N+](=O)[O-])cc1` as the molecule, how does the outcome read?
Answer: inactive

Question: For `O=C(N[C@H](c1ccccc1)[C@@H]1CN2CCC1CC2)c1c(Cl)ccc(C(F)(F)F)c1Cl`, which AC50 is on record?
Answer: 88.8 µM (active)

Question: For `CCCCOC(=O)c1ccccc1C(=O)OCc1ccccc1`, which outcome is on record?
Answer: inactive

Question: For `O=C1CCCO1`, which outcome is on record?
Answer: inactive

Question: With `c1ccc(N=Nc2ccccc2)cc1` as the molecule, how does the outcome read?
Answer: inactive

Question: Which outcome does the source give for `CN(C)[C@@H]1C(=O)C(C(N)=O)=C(O)[C@@]2(O)C(=O)C3=C(O)c4c(O)cccc4[C@@](C)(O)[C@H]3C[C@@H]12` here?
Answer: inactive

Question: With `CCC(C)c1ccc(O)cc1` (stereo not given) as the molecule, how does the outcome read?
Answer: inactive

Question: With `c1ccc2c(c1)oc1ccccc12` as the molecule, how does the outcome read?
Answer: inactive

Question: For `CCCSC(=O)N(CCC)CCC`, which outcome is on record?
Answer: inactive

Question: For `CCCCCCCCn1sccc1=O`, which AC50 is on record?
Answer: 10.7 µM (active)

Question: Which outcome does the source give for `O=C(O)C1C2CCC(O2)C1C(=O)O` (stereo not given) here?
Answer: inactive

Question: With `Oc1ccc2ccc3cccc4ccc1c2c34` as the molecule, how does the outcome read?
Answer: inactive

Test: APR_HepG2_CellLoss_24hr: Apredica 24-hour HepG2 Assay for Cell Loss (AID 2282908);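 as to AC50: fit in both directions so a hit may be cell loss or gain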
Conditions: high-content imaging
Procedure, shortened: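 HepG2 cells exposed 24 hr to 0.39–200 uM compound in duplicate at 0.5% v/v final DMSO. Cells fixed in 3.7% formaldehyde and Hoechst 33342-stained. Cell number came from nuclear imaging at 20x. Bidirectional fit versus DMSO.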

Question: With `O=[N+]([O-])c1ccc(Oc2ccc(Cl)cc2Cl)cc1` as the molecule, how does the AC50 read?
Answer: 80.8 µM (active)

Question: With `Cn1cc(-c2ccccc2)c(=O)c(-c2cccc(C(F)(F)F)c2)c1` as the molecule, how does the outcome read?
Answer: inactive

Question: For `CN(C)c1ccccc1`, which outcome is on record?
Answer: inactive

Question: Which outcome does the source give for `Oc1ccccc1Cl` here?
Answer: inactive

Question: With `C=CCc1ccc2c(c1)OCO2` as the molecule, how does the outcome read?
Answer: inactive

Question: With `CCCCCCCCCCCCCN1CC(C)OC(C)C1` (stereo not given) as the molecule, how does the AC50 read?
Answer: 91.8 µM (active)

Question: With `Nc1cc(Cl)cc(C(=O)O)c1Cl` as the molecule, how does the outcome read?
Answer: inactive

Question: For `Nc1ccc(Cl)cc1N`, which outcome is on record?
Answer: inactive

Question: With `CC(C)N(Cc1ccccc1)C(=O)C(C)(C)C` as the molecule, how does the outcome read?
Answer: inactive

Question: For `ClCCOCCCl`, which outcome is on record?
Answer: inactive

Question: For `CO[C@@H]1[C@H](OC(=O)NC(=O)CCl)CC[C@]2(CO2)[C@H]1[C@@]1(C)O[C@@H]1CC=C(C)C`, which outcome is on record?
Answer: inactive

Question: Which outcome does the source give for `CCOc1cccc(C2(N3CCN(c4ccccc4)CC3)CCC(C)CC2)c1` (stereo not given) here?
Answer: inactive

Question: Which outcome does the source give for `CCC12COCN1COC2` here?
Answer: inactive

Question: With `CS(=O)(=O)NC(=O)c1cc(Oc2ccc(C(F)(F)F)cc2Cl)ccc1[N+](=O)[O-]` as the molecule, how does the outcome read?
Answer: inactive

Question: Which AC50 does the source give for `ClC1=C(Cl)C2(Cl)C3C(Cl)C=CC3C1(Cl)C2(Cl)Cl` (stereo not given) here?
Answer: 99.2 µM (active)

Question: Which outcome does the source give for `Cc1ccc([N+](=O)[O-])cc1` here?
Answer: inactive

Question: With `O=C(N[C@H](c1ccccc1)[C@@H]1CN2CCC1CC2)c1c(Cl)ccc(C(F)(F)F)c1Cl` as the molecule, how does the AC50 read?
Answer: 120 µM (active)

Question: Which AC50 does the source give for `CCCCOC(=O)c1ccccc1C(=O)OCc1ccccc1` here?
Answer: 48.5 µM (active)

Question: With `O=C1CCCO1` as the molecule, how does the outcome read?
Answer: inactive

Question: Which outcome does the source give for `c1ccc(N=Nc2ccccc2)cc1` here?
Answer: inactive

Question: For `CN(C)[C@@H]1C(=O)C(C(N)=O)=C(O)[C@@]2(O)C(=O)C3=C(O)c4c(O)cccc4[C@@](C)(O)[C@H]3C[C@@H]12`, which outcome is on record?
Answer: inactive

Question: For `CCC(C)c1ccc(O)cc1` (stereo not given), which outcome is on record?
Answer: inactive

Question: With `c1ccc2c(c1)oc1ccccc12` as the molecule, how does the outcome read?
Answer: inactive

Question: With `CCCSC(=O)N(CCC)CCC` as the molecule, how does the outcome read?
Answer: inactive

Question: For `CCCCCCCCn1sccc1=O`, which AC50 is on record?
Answer: 16.1 µM (active)

Question: With `O=C(O)C1C2CCC(O2)C1C(=O)O` (stereo not given) as the molecule, how does the outcome read?
Answer: inactive

Question: Which AC50 does the source give for `Oc1ccc2ccc3cccc4ccc1c2c34` here?
Answer: 77.9 µM (active)
